Source: PubChem BioAssay (NCATS)
Results filed as inconclusive are left out. The source made the active and inactive calls. Calls come from the whole dose curve; as a rule, active = well fitted curve in the direction sought with a large enough effect; inconclusive = small, poorly fitted or top-dose-only effect, or another doubt; inactive = no such curve, though single readings can be large; an effect the other way counts as inactive or inconclusive.

What was measured:
[1] = Quantitative High-Throughput drug screen in 47 multiple myeloma cell lines against the NCATS MIPE library collection: FR4_PLB cell viability assay (AID 1918924; note: nearly all actives have a fitted effect of over 35% in size)
Outline: (§1)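 Viability readout: CellTiter-Glo luminescence following 5 min room-temperature incubation with reagent. Prior exposure: 48 h, 37C, humidified 5% CO2, 500 cells per well.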

[2] = Quantitative High-Throughput drug screen in 47 multiple myeloma cell lines against the NCATS MIPE library collection: Delta47_JCRB cell viability assay (AID 1918925; note: nearly all actives have a fitted effect of over 45% in size)
Outline: (§2)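 CellTiter-Glo luminescence (ATP) after 48 h compound exposure, 37C/5% CO2; 500 cells/well; MIPE 4.0 approved/investigational drugs pinned in; DMSO = 100%, media only = 0% viability.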

[3] = Quantitative High-Throughput drug screen in 47 multiple myeloma cell lines against the NCATS MIPE library collection: EJM_DSMZ cell viability assay (AID 1918926; note: nearly all actives have a fitted effect of over 30% in size)
Outline: as §2

[4] = Quantitative High-Throughput drug screen in 47 multiple myeloma cell lines against the NCATS MIPE library collection: AMO1_DSMZ cell viability assay (AID 1918927; note: nearly all actives have a fitted effect of over 30% in size)
Outline: as §2

[5] = Quantitative High-Throughput drug screen in 47 multiple myeloma cell lines against the NCATS MIPE library collection: ARP1_JJKsccF8 cell viability assay (AID 1918928; note: nearly all actives have a fitted effect of over 40% in size)
Outline: (§3)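 Myeloma cells, 500 per well, were exposed to MIPE 4.0 drugs by pin transfer for 48 h at 37 °C, 5% CO2. Viability was read as ATP luminescence with CellTiter-Glo, normalised to DMSO-only (100%) and medium-only (0%) wells.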

[6] = Quantitative High-Throughput drug screen in 47 multiple myeloma cell lines against the NCATS MIPE library collection: Karpas620_DSMZ cell viability assay (AID 1918959); note: nearly all actives have a fitted effect of over 30% in size
Outline: as §1

[7] = Quantitative High-Throughput drug screen in 47 multiple myeloma cell lines against the NCATS MIPE library collection: KMM1_JCRB cell viability assay (AID 1918960); note: nearly all actives have a fitted effect of over 30% in size
Outline: as §3

[8] = Quantitative High-Throughput drug screen in 47 multiple myeloma cell lines against the NCATS MIPE library collection: KHM11_PLB cell viability assay (AID 1918962); note: nearly all actives have a fitted effect of over 35% in size
Outline: as §1

[9] = Quantitative High-Throughput drug screen in 47 multiple myeloma cell lines against the NCATS MIPE library collection: JIM3_ECACC cell viability assay (AID 1918963; note: nearly all actives have a fitted effect of over 35% in size)
Outline: as §1

[10] = Quantitative High-Throughput drug screen in 47 multiple myeloma cell lines against the NCATS MIPE library collection: INA6_PLB cell viability assay (AID 1918965; note: nearly all actives have a fitted effect of over 55% in size)
Outline: (§4)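 Approved and investigational drugs from MIPE 4.0 were added by pin tool to 500 cells per well. After 48 hours at 37C, ATP-based CellTiter-Glo luminescence indicated remaining viability.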

[11] = Quantitative High-Throughput drug screen in 47 multiple myeloma cell lines against the NCATS MIPE library collection: JJN3_DSMZ cell viability assay (AID 1918966; note: nearly all actives have a fitted effect of over 50% in size)
Outline: as §2

[12] = Quantitative High-Throughput drug screen in 47 multiple myeloma cell lines against the NCATS MIPE library collection: H1112_PLB cell viability assay (AID 1918967; note: nearly all actives have a fitted effect of over 30% in size)
Outline: as §2

[13] = Quantitative High-Throughput drug screen in 47 multiple myeloma cell lines against the NCATS MIPE library collection: Karpas25_ECACC cell viability assay (AID 1918968; note: nearly all actives have a fitted effect of over 35% in size)
Outline: as §2

[14] = Quantitative High-Throughput drug screen in 47 multiple myeloma cell lines against the NCATS MIPE library collection: KMS27_JCRB cell viability assay (AID 1918970); note: nearly all actives have a fitted effect of over 30% in size
Outline: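 CellTiter-Glo luminescence after 48 h drug exposure at 37 °C; 500 cells/well, 1536-well format, pin-tool compound addition; DMSO = 100%, media-only = 0% viability.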

[15] = Quantitative High-Throughput drug screen in 47 multiple myeloma cell lines against the NCATS MIPE library collection: KMS12BM_JCRB cell viability assay (AID 1918971); note: nearly all actives have a fitted effect of over 35% in size
Outline: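 We plated 500 myeloma cells per well, pinned in MIPE 4.0 compounds, and incubated for 48 hours at 37C. ATP was then quantified with CellTiter-Glo, with DMSO and media-only wells defining 100% and 0%.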

[16] = Quantitative High-Throughput drug screen in 47 multiple myeloma cell lines against the NCATS MIPE library collection: KMS12PE_JCRB cell viability assay (AID 1918972); note: nearly all actives have a fitted effect of over 30% in size
Outline: as §4

[17] = Quantitative High-Throughput drug screen in 47 multiple myeloma cell lines against the NCATS MIPE library collection: KMS20_JCRB cell viability assay (AID 1918973); note: nearly all actives have a fitted effect of over 45% in size
Outline: as §2

[18] = Quantitative High-Throughput drug screen in 47 multiple myeloma cell lines against the NCATS MIPE library collection: ARD_JJKsccE7 cell viability assay (AID 1918929)
Outline: as §2

[19] = Quantitative High-Throughput drug screen in 47 multiple myeloma cell lines against the NCATS MIPE library collection: Karpas417_ECACC cell viability assay (AID 1918961); conditions: Karpas417 myeloma viability, CellTiter-Glo ATP luminescence, 48 h; viability (% of DMSO): at 45.8 µM (top of the series)
Outline: as §4

[20] = Quantitative High-Throughput drug screen in 47 multiple myeloma cell lines against the NCATS MIPE library collection: JIM1_ECACC cell viability assay (AID 1918964)
Outline: as §2
Potency is the fitted concentration of half-maximal effect.

| SMILES | Potency [1] | Potency [2] | Potency [3] | Potency [4] | Potency [5] | Potency [6] | Potency [7] | Potency [8] | Potency [9] | Potency [10] | Potency [11] | Potency [12] | Potency [13] | Potency [14] | Potency [15] | Potency [16] | Potency [17] | Potency [18] | Potency [19] | Potency [20] |
| --- | --- | --- | --- | --- | --- | --- | --- | --- | --- | --- | --- | --- | --- | --- | --- | --- | --- | --- | --- | --- |
| COc1cc2c(Oc3ccc(-c4cnc(Nc5ccc(F)cc5)n(C)c4=O)cc3F)ccnc2cc1OCCCN1CCOCC1 | 14.8 µM (active) | 0.935 µM (active) | 18.7 µM (active) | 2.35 µM (active) | 8.33 µM (active) | 2.96 µM (active) | 1.87 µM (active) | 8.33 µM (active) | 5.9 µM (active) | 14.8 µM (active) | 11.8 µM (active) | 14.8 µM (active) | 1.87 µM (active) | 1.18 µM (active) | 20.9 µM (active) | 1.87 µM (active) | 2.96 µM (active) |  |  |  |
| COc1cc2c(Oc3ccc(NC(=O)C4(C(=O)Nc5ccc(F)cc5)CC4)cc3F)ccnc2cc1OCCCN1CCOCC1 | 14.8 µM (active) | 0.418 µM (active) | 18.7 µM (active) | 5.26 µM (active) |  | 6.62 µM (active) | 2.96 µM (active) | 7.43 µM (active) | 11.8 µM (active) |  | 16.6 µM (active) | 16.6 µM (active) | 0.935 µM (active) | 9.35 µM (active) |  | 3.72 µM (active) | 1.87 µM (active) | 2.64 µM (active) | 2.35 µM (active) | 1.66 µM (active) |
| Cc1cc(N2CCOCC2)cc2[nH]c(-c3c(NC[C@@H](O)c4cccc(Cl)c4)cc[nH]c3=O)nc12 | 23.5 µM (active) | 0.0662 µM (active) | 0.235 µM (active) | 0.526 µM (active) | 5.26 µM (active) | 0.418 µM (active) | 0.0526 µM (active) |  | 0.132 µM (active) | 0.296 µM (active) | 1.48 µM (active) | 0.166 µM (active) | 0.0833 µM (active) | 0.332 µM (active) | 16.6 µM (active) | 7.43 µM (active) | 0.0935 µM (active) |  |  |  |
| Cc1ccc2nc(NC(=O)CSc3nc4c(c(=O)n3-c3ccccc3)SCC4)sc2c1 | 5.9 µM (active) | 18.7 µM (active) | 6.62 µM (active) | 9.35 µM (active) |  |  |  |  | 18.7 µM (active) | 8.33 µM (active) |  | 11.8 µM (active) |  |  | 9.35 µM (active) |  |  | 13.2 µM (active) | 23.5 µM (active) |  |
| CC(=O)Nc1sc2c(c1-c1nc3ccccc3s1)CNC2 | 20.9 µM (active) | 16.6 µM (active) | 23.5 µM (active) |  | 11.8 µM (active) | inactive | inactive | 26.4 µM (active) | 18.7 µM (active) | 3.72 µM (active) | 16.6 µM (active) |  |  | inactive | 11.8 µM (active) | 20.9 µM (active) | 16.6 µM (active) |  |  |  |
| CCn1nnc2c(N3CCOCC3)nc(-c3ccc(NC(=O)Nc4ccc(C(=O)N5CCN(C)CC5)cc4)cc3)nc21 | 0.0074 µM (active) | 0.0132 µM (active) | 0.469 µM (active) |  | 0.0662 µM (active) |  |  | 0.0059 µM (active) | 0.0235 µM (active) |  | 0.0187 µM (active) |  | 0.0083 µM (active) |  | 0.0059 µM (active) | 0.0469 µM (active) | 0.0235 µM (active) | 0.0372 µM (active) |  |  |
| COc1cc2c(NC3CCN(C(C)C)CC3)nc(C3CCCCC3)nc2cc1OCCCN1CCCC1 | 7.43 µM (active) | 4.69 µM (active) | 10.5 µM (active) |  | 7.43 µM (active) | 8.33 µM (active) | 23.5 µM (active) | 4.69 µM (active) |  | 3.72 µM (active) | 13.2 µM (active) | 9.35 µM (active) | 7.43 µM (active) | 7.43 µM (active) | 7.43 µM (active) | 6.62 µM (active) | 2.35 µM (active) |  |  |  |
| N#CCNC(=O)c1ccc(-c2ccnc(Nc3ccc(N4CCOCC4)cc3)n2)cc1 | 20.9 µM (active) | 9.35 µM (active) | 11.8 µM (active) |  | 16.6 µM (active) | inactive | inactive | 4.69 µM (active) |  | 1.32 µM (active) | 13.2 µM (active) | 18.7 µM (active) |  |  | 14.8 µM (active) | 5.26 µM (active) | 13.2 µM (active) | inactive |  | inactive |
| COc1ccc(-n2nc(C(N)=O)c3c2C(=O)N(c2ccc(N4CCCCC4=O)cc2)CC3)cc1 | inactive | inactive | inactive |  | inactive | inactive | inactive |  | inactive |  |  | inactive | inactive | inactive | inactive | inactive |  | inactive |  |  |
| CCOc1ccccc1OCCNC(C)Cc1ccc(OC)c(S(N)(=O)=O)c1 (stereo unspecified) | inactive | inactive | inactive |  | inactive | inactive | inactive | inactive | inactive |  | inactive | inactive |  | inactive |  | inactive | inactive | inactive |  | inactive |
| Nc1ncnc2c1c(-c1cnc3[nH]ccc3c1)nn2C1CCCC1 | 0.662 µM (active) | 0.235 µM (active) | 6.62 µM (active) |  | 0.743 µM (active) | 0.662 µM (active) | 0.0662 µM (active) | 0.296 µM (active) | 4.69 µM (active) |  | 2.35 µM (active) | 6.62 µM (active) | 0.209 µM (active) | 0.209 µM (active) | 0.743 µM (active) | 0.935 µM (active) | 0.0833 µM (active) | 1.32 µM (active) |  | 0.526 µM (active) |
